PubChem BioAssay AID434973 (Sanford-Burnham Center for Chemical Genomics, 2010)
About 4,900 (1.5%) of roughly 330,000 compounds were called active.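 Rule for the calls: active = inhibition above about 50% at the single test dose (limit read from the data); inactive = the rest.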 For the sample, actives were picked, then their nearest neighbours and some compounds at random.

Molecular target: Sentrin-specific protease 7 (Homo sapiens) (UniProt Q9BQF6)
Test: SENP7 protease inhibitors, primary screen, biochemical, luminescence, uHTS (AID 434973);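 note: plate controls were DMSO with enzyme for no effect and no enzyme buffer wells for full effect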
Details: recombinant SENP7, Z-RLRGG-aminoluciferin luminescence, 40 min; at 5 µM; hits give high values

inhibition, active:
Cc1noc(C)c1/C=N/Nc1ccc2ccccc2n1 52.5%
COc1ccc(C(=O)Nc2ccccc2C(=O)N/N=C/c2ccccc2OC)cc1 64.8%
O=C1/C(=C/c2cccs2)CCc2ccccc21 97.7%
Brc1ccc2nc(N3CCCC3)sc2c1 93.4%
O=C(Nc1ccncc1)c1cc2ccccc2o1 60.6%
Cc1ccc(S(=O)(=O)Nc2nc3ccccc3nc2N2CCc3ccccc3C2)cc1 86.2%
CN1C(=O)/C(=C\c2cc(Br)cs2)c2ccccc21 80.9%
COc1ccc(/C=C/c2noc(-c3ccccc3OC(C)=O)n2)cc1 87.9%
COC(=O)c1ccc(NCC(=O)c2ccccc2)cc1 86.1%
Cc1ccsc1C(=O)OCC(=O)c1cc(C)n(CC2CCCO2)c1C (stereo not drawn) 94.5%
O=C(Oc1ccc(-c2nc(-c3ccccn3)no2)cc1)c1ccccc1 99.8%

inhibition, inactive:
COc1ccccc1N1CC(O)=C(c2nc3ccccc3s2)C1=N -12.5%
O=C(Nc1ncccc1O)c1ccc(C(=O)c2ccccc2)cc1 -3.01%
CCOC(=O)c1ccc(NC(=O)c2cc(=O)[nH]c3ccccc23)cc1 4.62%
COCC(C)n1c(SCC(=O)NC2CCCCC2C)nc2ccccc2c1=O (stereo not drawn) -6.63%
COc1ccc(SC[C@H](Cc2ccccc2)N2CCN(CCc3ccccc3)CCC2=O)cc1 -3.68%
Cc1cc(C)c(OCC(=O)N(Cc2cccs2)C2CCS(=O)(=O)C2)c(C)c1 (stereo not drawn) 0.829%
COc1ccc(Br)cc1C(=O)NC(=S)Nc1cc(-c2nc3ccccc3[nH]2)ccc1C 2.43%
Cc1nnc(NC(=O)/C=C/c2ccco2)s1 -7.44%
Cc1c(Br)c([N+](=O)[O-])nn1CC(=O)N1CCN(Cc2ccccc2)CC1 -3.11%
COc1ccc(-c2csc(Cc3nc(O)cs3)n2)cc1 23.1%
C/C(=N\NC(=S)Nc1ccc(C)cc1)c1cc2ccccc2o1 -0.14%
Cc1cc(N2CCOCC2)nc(-c2ccc(Br)cc2)n1 -7.07%
COc1ccccc1NC(=O)c1ccc2nc(N3C(=O)CCC3=O)sc2c1 -10.2%
COc1ccc(C2=NS(=O)(=O)N(C)C(C(=O)N3CCCCC3)=C2)cc1 -5.66%
O=C(Nc1ccccc1)c1nnsc1S(=O)(=O)c1ccc(Cl)cc1 7.61%
CCN(CC)S(=O)(=O)c1ccc(N2CCOCC2)c(NC(=O)c2ccc(=O)n(C)n2)c1 -0.97%
CC(=O)Nc1ccc(C(=O)Nc2cccc(S(=O)(=O)NC3=NCCC3)c2)cc1 -0.0847%
O=C(Nc1nnc(Cc2ccccc2)s1)c1cnccn1 3.97%
CNC(=S)N/N=C/c1ccc(N2CCOCC2)s1 12.6%
O=C(COC(=O)c1c2c(nc3ccccc13)CCCC2)c1ccc(Br)s1 14.3%
CC(=O)c1cccc(NC(=O)COc2ccc(S(=O)(=O)N3CCOCC3)cc2)c1 3.63%
OC(c1nnc(-c2ccccc2)o1)c1cccs1 (stereo not drawn) 2.83%
COC(=O)c1ccc(COc2ccc(C#N)cc2)o1 0.574%
O=C(N/N=C/c1ccc([N+](=O)[O-])cc1)C(=O)N1CCCC1 -3.45%
CC(=O)Nc1ccc(S(=O)(=O)N2CCN(S(=O)(=O)c3cccs3)CC2)cc1 -14%
O=C(CN1CCOCC1)N1CCCc2c1c(=O)oc1ccc(OCc3ccccc3)cc21 4.73%
CC(=O)N1CCN(S(=O)(=O)c2ccc(C)c([N+](=O)[O-])c2)C1C(C)C (stereo not drawn) 2.77%
N#C/C=C/N1CCN(Cc2ccc3c(c2)OCO3)CC1 -6.74%
O=C(COC(=O)c1ccccn1)NNC(=O)c1ccc(Br)cc1 8.04%
CC12C(=O)N(c3ccccc3)C(=O)C1C(c1ccccc1)N1CCCN12 (stereo not drawn) -4.08%
COc1cc(Cl)cc(C2NC(=O)NC(C)=C2C(=O)NCc2ccccc2)c1O (stereo not drawn) -4.23%
O=C(CCc1nc2sc3c(c2c(=O)[nH]1)CCCC3)NCC(=O)Nc1ccccc1Br 2.2%
COc1ccc(C(=O)Nc2cccc(NC(=O)c3ccc(OC)cc3OC)n2)c(OC)c1 0.763%
CCOc1ccc(NC(=O)COC(=O)C2CCC(=O)N2)c([N+](=O)[O-])c1 (stereo not drawn) -6.28%
CC(C)C(=O)NCc1cc(-c2ccc(Cl)cc2)no1 5.4%
O=C(NCCc1ccccc1)C1CC1 -1.24%
O=C(NNc1ccccc1Cl)C(O)(c1cccc(C(F)(F)F)c1)c1cccc(C(F)(F)F)c1 1.97%
CN(Cc1ccc(F)cc1Cl)S(=O)(=O)c1cccs1 -5.99%
CC(C)CC(=O)N/C(N)=N/c1nc2ccccc2s1 33.4%
CCC(C)(C(=O)NC1CCCC1)N(C(=O)CNC(C)=O)c1ccc(C)cc1 (stereo not drawn) -2.07%
O=C(c1cc(COc2c(F)cccc2F)on1)N1CCSCC1 0.456%
CS(=O)(=O)Nc1cccc(C2=NN(C(=O)c3cccc(F)c3)C(c3cccs3)C2)c1 (stereo not drawn) 6.94%
COC(=O)CN1C(=O)[C@H]2[C@@H](/C=C/c3ccccc3)N3C(=O)CN(CC4CC4)C(=O)[C@@]3(Cc3ccccc3)[C@H]2C1=O -16.2%
O=C(COc1nc2ccccc2nc1N1CCOCC1)NCC(F)(F)F -5.55%
Cc1cc(=O)n2[nH]c(-c3cccc(Cl)c3)cc2n1 1.33%
CN(c1ccccc1)S(=O)(=O)c1ccc(Cl)c(C(=O)OCC(=O)N2CCOCC2)c1 3.02%
COc1ccc2oc(-c3cccc(NC(=O)CSc4ccc(Cl)cc4)c3)nc2c1 -4.24%
OCCC1CN(Cc2cccc(O)c2)CCN1CCc1ccccc1 (stereo not drawn) -3.9%
COc1cc(/C=C(\C#N)c2nc3c(s2)CC(C)CC3)ccc1O (stereo not drawn) 2.43%
COc1ccccc1C(CNC(=O)c1cccc(S(=O)(=O)Nc2ccc(F)cc2)c1)N(C)C (stereo not drawn) -6.57%
Cc1c(NC(=S)NC(=O)CCc2ccccc2)c(=O)n(-c2ccccc2)n1C -7.18%
Cc1cc(C(=O)Cn2cnc3cc([N+](=O)[O-])ccc3c2=O)c(C)n1CC1CCCO1 (stereo not drawn) 1.73%
